We go through 18 compounds from PubChem BioAssay (NCATS).

Inconclusive results are not listed. A call without a number means that no potency is given here. Active and inactive are the calls of the source. Calls come from the whole dose curve; tested in HEK293 reporter line.

The nature of the assay: qHTS for Inhibitors of the Functional Ribonucleoprotein Complex (vRNP) of Lassa (LASV) Arenavirus: Viability assay - alamar blue signal for LASV Primary Screen (AID 1347083). Note: nearly all actives have a fitted effect of over 80% in size. Particulars: cell viability, alamar blue fluorescence (LASV minigenome counter-screen); series mostly up to 57.5 µM. On the technique in general: Quantitative high-throughput screening tests each substance at several concentrations.
As to `Nc1c(CC(=O)O)cccc1C(=O)c1ccc(Br)cc1`, the Potency result was “inactive”. Take `O=C(O)c1cn(C2CC2)c2cc(Cl)c(F)cc2c1=O`: the Potency result is “inactive”.

Regarding `CN(C)CCC(c1ccccc1)c1ccccn1` (stereo not drawn), the Potency entry was “inactive”.

`CCN(CCCc1ccccc1)CCCc1ccccc1`: the Potency result is “inactive”. The same measure for `C[C@@H]1C[C@H]2[C@@H]3CCC4=CC(=O)C=C[C@]4(C)[C@@]3(F)[C@@H](O)C[C@]2(C)[C@H]1C(=O)CO`: “inactive”; for `CC1=C(C)C(=O)C(C(CCCCCC(=O)O)c2ccccc2)=C(C)C1=O` (stereo not drawn): “inactive”; for `CCN(CC)C(=O)N1CCN(C)CC1`: “inactive”.

In the case of `C#C[C@]1(O)CC[C@H]2[C@@H]3CCC4=CC(=O)CC[C@@H]4[C@H]3CC[C@@]21C`, the Potency entry is “inactive”.

Regarding `C/C(=C(/OCCOc1ccc(Cl)cc1)c1ccc(Cl)cc1Cl)n1ccnc1`, the Potency entry was “inactive”. As to `C[C@]12C=CC(=O)C=C1CC[C@H]1[C@@H]3C[C@@H](O)[C@](O)(C(=O)CO)[C@@]3(C)C[C@H](O)[C@@]12F`, the Potency result was “inactive”.

As to `C[C@@]12CCC[C@H]1[C@@H]1CC[C@H]3C[C@@H](O)CC[C@]3(C)[C@H]1CC2`, the Potency entry was “inactive”. `Cc1c(F)cc2c(=O)c(C(=O)O)cn3c2c1CCC3C` (stereo not drawn): the Potency result is “inactive”. For `O=c1[nH]c2ccccc2c(=O)n1CCCl`, the Potency entry is “inactive”. With `OC[C@H]1O[C@@H](OCCc2ccc(O)cc2)[C@H](O)[C@@H](O)[C@H]1O`, the Potency entry is “inactive”. For the compound `COC(=O)c1cc(S(N)(=O)=O)ccc1OC`, the Potency entry was “inactive”. `O=C(NCCCN1CCOCC1)c1ccc(Cl)cc1`: the Potency result was “inactive”. `CC(C)N=C(N)/N=C(\N)Nc1ccc(Cl)cc1`: the Potency entry is “inactive”. For `CC(=O)OCC(=O)[C@@]12N=C(C)O[C@@H]1C[C@H]1[C@@H]3CCC4=CC(=O)C=C[C@]4(C)[C@H]3[C@@H](O)C[C@@]12C`, the Potency result is “inactive”.
